In PubChem BioAssay (NCATS):
Inconclusive results are not listed. A number with no mark means an inactive call. Activity calls are given as the source filed them. Calls come from the whole dose curve; as a rule, active = well fitted inhibition curve with a large enough effect; inconclusive = small, poorly fitted or top-dose-only effect; inactive = flat fitted curve, though single readings scatter.

How the values were obtained:
[1] = test system: CRL-7250; assay: Cytotoxic Profiling of Annotated Libraries Using Quantitative High-Throughput Screening (AID 1296008); conditions: Five cell lines viability, CellTiter-Glo ATP luminescence, 48-72 h; max response: hits give low values; note: nearly all actives have a fitted effect of over 60% in size
Outline: (§1)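 Cells exposed to compounds for 48 or 72 hr at 37 degrees Celsius. Viability read as ATP-coupled luminescence with CellTiter-Glo after 10 min at room temperature.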

[2] = test system: HEK293; assay: as above; conditions: Five cell lines viability, CellTiter-Glo ATP luminescence, 48-72 h; max response: hits give low values
Outline: as §1
% is set by controls: 0 for no effect and ±100 for the full control effect; potency is the fitted concentration of half-maximal effect.

In the case of `C[C@@H]1O[C@@H](O[C@@H]2[C@@H](O)[C@H](O[C@H]3[C@H](O[C@H]4CC[C@@]5(C)C(CC[C@]6(C)C5CC=C5[C@@H]7CC(C)(C)CC[C@]7(C(=O)O[C@@H]7O[C@H](CO)[C@@H](O)[C@H](O)[C@H]7O[C@@H]7O[C@@H](C)[C@H](O[C@@H]8O[C@@H](C)[C@H](O)[C@@H](O)[C@H]8O)[C@@H](O)[C@H]7O)CC[C@]56C)[C@@]4(C)CO)O[C@H](C(=O)O)[C@@H](O)[C@@H]3O)O[C@H](CO)[C@H]2O)[C@H](O)[C@H](O)[C@H]1O` (stereo partly specified), the outcome [1] was “inactive” and the max response [2] was -2.3%.
`O=S(=O)(Nc1ccccn1)c1ccc(N=Cc2c(O)[nH]c3ccc4ncsc4c23)cc1` was tested, and the outcome [1] was “inactive” and the max response [2] was -3.48%.
For `CC/C=C\CCO[C@@H]1O[C@H](CO[C@@H]2OC[C@H](O)[C@H](O)[C@H]2O)[C@@H](O)[C@H](O)[C@H]1O`, the outcome [1] was “inactive” and the outcome [2] was “inactive”.
In the case of `CC1COC(Nc2ccc3ncnc(Nc4ccc(OCc5nccs5)c(Cl)c4)c3c2)=N1` (stereo unspecified), the Potency [1] was 9.2 µM (active) and the Potency [2] was 11.6 µM (active).
With `C[C@@H]1O[C@@H](O[C@H]2[C@H](O)[C@@H](O)[C@H](OC[C@H]3O[C@@H](OC(=O)[C@]45CCC(C)(C)C[C@H]4C4=CCC6[C@@]7(C)CC[C@H](O[C@@H]8OC[C@H](O)[C@H](O[C@@H]9O[C@H](CO)[C@@H](O)[C@H](O)[C@H]9O)[C@H]8O)[C@@](C)(CO)C7CC[C@@]6(C)[C@]4(C)CC5)[C@H](O)[C@@H](O)[C@@H]3O)O[C@@H]2CO)[C@H](O)[C@H](O)[C@H]1O` (stereo partly specified) the outcome [1] was “inactive” and the max response [2] was -14.9%.
In the case of `COC(=O)[C@@H](O)[C@H]1[C@@]2(C)CC3(O)[C@@H](C(=O)[C@H]2O)[C@]24O[C@]25CC(=O)O[C@@H](c2ccoc2)[C@]5(C)CCC4[C@]13C` (stereo partly specified), the outcome [1] was “inactive” and the max response [2] was -0.209%.
Compound `COc1cc2c(c(OC)c1CC=C(C)C)C[C@H](c1ccc(O)cc1O)CO2` has a max response [1] of -5.34% and a max response [2] of 0.883%.
In the case of `COc1cc2ncnc(Nc3cccc(Cl)c3F)c2cc1OC(=O)N1CCN(C)C[C@H]1C`, the max response [1] was -58.2% and the max response [2] was -115%.
For `COC(=O)c1ccc(OC(CO)C(O)c2ccc(O)c(OC)c2)c(OC)c1` (stereo unspecified), the max response [1] was 0.832% and the max response [2] was 1.51%.
For `C/C1=C\[C@H]2OC(=O)[C@@H](C)[C@@H]2CC/C(C(=O)O)=C/CC1`, the max response [1] was -1.29% and the max response [2] was -16.7%.
Work on `CC1=C(C)C(=O)OC(C(C)C2CCC3C4CC=C5CC(OC6OC(COC7OC(CO)C(O)C(O)C7O)C(O)C(O)C6O)CC(O)C5(C)C4CCC23C)C1` (stereo unspecified) yielded a max response [1] of -1.46% and a max response [2] of -1.67%.
`CCC1=CC2CN(C1)Cc1c([nH]c3ccccc13)[C@@](C(=O)OC)(c1cc3c(cc1OC)N(C)[C@H]1[C@@](O)(C(=O)OC)[C@H](OC(C)=O)[C@]4(CC)C=CCN5CC[C@]31[C@@H]54)C2` (stereo partly specified) was tested, and the Potency [1] was 0.126 µM (active) and the Potency [2] was 0.1 µM (active).
Work on `C/C=C1\[C@H](O[C@@H]2O[C@H](CO)[C@@H](O)[C@H](O)[C@H]2O)OC=C2C(=O)OCCc3ccc(O)c(c3)Oc3ccc(cc3)CCOC(=O)C[C@H]21` yielded a max response [1] of -21.9% and a max response [2] of -25.1%.
